D2 PAM-1 = positive allosteric modulators of human D2 dopamine receptor; potentiation, % (concentration not given with the values); P14416; AID 624464; 360,000 compounds, 0.23% hits; DiscoveRx D2 beta-arrestin cells, luminescence, 90 min; 100% = 57 uM dopamine signal; in the data active means potentiation above about 50%; inconclusive means mostly about 30% to 49%
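PathHunter D2 cells, attached overnight at 37 deg C, received compound in DMSO plus dopamine at EC20 (50 nM final) for 90 min at 37 deg C. Beta-arrestin recruitment was read as luminescence after 1 h with detection reagent at ambient temperature.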
D2 antag = antagonizes the human D2 dopamine receptor; HEK293 TREx D2 cells, calcium flux, dopamine EC80; inhibition, % at 10 µM; P14416; 340,000 compounds, 2% hits; in the data active means inhibition above about 30%; inactive means below that, where a call was filed; further: 0% is about no effect
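Antagonism is scored as inhibition of an EC80 dopamine-evoked calcium signal in a force-coupled, tetracycline-inducible HEK293 T-REx D2 line, with compound present 180 s before agonist.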
B2AR arrestin = recruits beta-arrestin to the human beta2-adrenergic receptor; Potency, µM (titrated, usually from 46.1 µM), for the others: at the highest dose activation, most hits filed as activators; 330,000 compounds, 0.02% hits; AID 492947; P07550; beta-arrestin recruitment to beta2AR, cell-based reporter; active means well fitted activation curve with a large enough effect; inconclusive means small, poorly fitted or top-dose-only effect;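 further: potency means the concentration at half of the fitted maximal effect; 0% = DMSO controls and full agonism = EC100 isoproterenol or metaproterenol; nearly all actives have a fitted effect of over 65% in size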
Target sequence (P07550 whole entry, looked up): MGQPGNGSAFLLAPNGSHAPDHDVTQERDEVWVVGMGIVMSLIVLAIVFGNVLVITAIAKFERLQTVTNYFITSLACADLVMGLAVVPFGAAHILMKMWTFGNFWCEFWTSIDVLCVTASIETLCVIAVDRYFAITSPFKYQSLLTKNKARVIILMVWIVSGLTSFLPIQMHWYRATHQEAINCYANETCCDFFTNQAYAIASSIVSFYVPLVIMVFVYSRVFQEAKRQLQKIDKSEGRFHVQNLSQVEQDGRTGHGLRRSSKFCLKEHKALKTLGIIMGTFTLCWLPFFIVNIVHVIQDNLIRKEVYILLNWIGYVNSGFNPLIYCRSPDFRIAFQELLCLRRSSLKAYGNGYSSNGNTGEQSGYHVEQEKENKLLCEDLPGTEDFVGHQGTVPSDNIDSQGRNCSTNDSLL
D2 ag-1 = D2 dopamine receptor (human) agonism; activation, % at 2 µM; HEK293 T-REx D2 cells, calcium flux agonist mode; AID 485358; 340,000 compounds, 0.53% hits;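 active means activation over 3 SD above normal in the single-dose calcium agonist read, cut at about 30% in these data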; further: 0% is about no effect
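In this primary screen, compounds producing a positive calcium signal within 180 s of addition to tetracycline-induced, force-coupled HEK293 Trex D2 cells are flagged; cells are dye-loaded with a no-wash calcium kit beforehand.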
D2 PAM-2 = positive allosteric modulators of human D2 dopamine receptor. HEK293 T-REx D2, calcium flux, EC20 dopamine potentiation. P14416. potentiation, % at 10 µM. 340,000 compounds, 0.34% hits;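 active means potentiation over 3 SD above the plate norm, cut at about 30% in these data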; further: 0% is about no effect
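Potentiation of an EC20 dopamine calcium response is measured in a force-coupled, tetracycline-inducible Hek293 Trex D2 line. Compound-only kinetic reads over 180 s flag agonists before dopamine addition.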
D2 ag-2 = human D2 receptor agonism in beta-arrestin assay; P14416; 360,000 compounds, 0.084% hits; DiscoveRx PathHunter D2 beta-arrestin, luminescence, 90 min; 100% = 57 uM dopamine signal; activation, % (test concentration not listed); AID 624465; in the data active means activation above about 40%; inconclusive means between about 15% and that limit
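Agonist mode: compounds alone added to overnight-plated D2 PathHunter cells for 90 min at 37 C, with 57 uM final dopamine (EC100) defining full response. Beta-arrestin recruitment detected by chemiluminescent reagent, read after 1 h at ambient temperature.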
The depositor's hits bear a star; ? = inconclusive; . = no result shown. This is a sample that favours compounds with a hit; in the whole collection about 2.4% have one here.

SMILES	D2 PAM-1	D2 antag	B2AR arrestin	D2 ag-1	D2 PAM-2	D2 ag-2
CCC1CCCCN1C(=O)CSc1nc2c(cnn2-c2ccc(C)cc2)c(=O)[nH]1 (stereo not drawn)	-8.9	33.2*	0.1%	-1.2	-7.4	-4.2
CCCNC(C)C(=O)Nc1ccccc1C (stereo not drawn)	0.3	-14.6	3.16µM*	0.7	5.5	-1.8
CC1=CS(=O)(=O)CC1Sc1nc2ccccc2[nH]1 (stereo not drawn)	4.1	37.7*	0.3%	0.2	-7.3	-0.6
Clc1ccc(OCCCNCc2ccccc2)c2ccccc12	-15.2	41.5*	0.1%	4.2	-29.7	-0.9
COc1ccc(C2CC(c3ccccc3)=NN2C(=O)COC(=O)c2cccnc2Cl)cc1 (stereo not drawn)	-13.0	-4.0	4.6%	-1.4	8.9	-1.7
CCOc1ccc(NC(=O)CCn2c(=O)[nH]c3ccsc3c2=O)cc1	1.8	2.4	0.2%	0.5	36.5*	-0.4
CCC1CCCCN1C(=O)COC(=O)c1cncc(Br)c1 (stereo not drawn)	-6.5	.	.	.	.	0.3
O=C(NCC(c1ccc2c(c1)OCO2)N1CCOCC1)c1c(F)cccc1F (stereo not drawn)	.	.	.	.	-4.7	.
COc1ccccc1OCCCCN1CCC(C)CC1	-14.0	.	-0.7%	.	-27.7	-2.2
CCCCCCC(O)(c1ccccc1)C(CN1CCOCC1)c1ccccc1 (stereo not drawn)	-5.6	-1.4	-0.3%	-0.2	4.5	-3.8
NC(=O)c1ccc(NC(=O)CN2CCOCC2)cc1	-13.0	-5.8	-0.8%	0.2	-4.8	0.2
CC(=O)c1cccc(NC(=O)c2ccc(-c3ccccc3[N+](=O)[O-])o2)c1	-21.1	32.8*	0.0%	0.4	-15.6	0.0
O=C(Nc1ccc2c(c1)OCO2)C1CCN(S(=O)(=O)Cc2ccccc2)CC1	-15.6	-9.1	-0.2%	0.7	8.7	-2.6
COc1cccc2cc(-c3nc4ccccc4[nH]3)c(=O)oc12	6.2	6.6	0.5%	1.9	3.7	7.9
Cc1ccc(C(=O)CCC(=O)Nc2ccccc2C)cc1C	-2.6	6.9	0.3%	-0.6	6.8	0.6
CC(C)c1cccc(-c2csc(C(C)(O)c3cccc(F)c3)n2)c1 (stereo not drawn)	-2.6	.	.	.	.	2.0
O=C(NCc1cccnc1)c1ccc(-c2cccc(Cl)c2Cl)o1	-28.8	59.1*	-0.3%	1.6	9.9	-3.4
CC[C@@]12C(=O)N(c3cccc(Br)c3)C(=O)N1[C@H](c1ccc(Br)cc1)[C@@H]1C(=O)N(C(C)(C)C)C(=O)[C@@H]12	-7.2	32.3*	-0.1%	1.0	-5.5	-3.7
COc1ccc(NC(c2ccccc2)c2ccncc2)cc1 (stereo not drawn)	-1.3	40.7*	-0.1%	-0.4	2.2	5.2
COc1ccc([C@H]2N[C@]3(CCCN(Cc4ccc(C)cc4)C3=O)[C@H]3C(=O)N(C)C(=O)[C@@H]23)cc1	-10.2	.	.	.	.	-4.0
Cc1ccc2nc(Nc3ccccc3)c(C=O)c(=O)n2c1	19.7	-1.0	0.0%	0.5	36.8*	5.6
CCN(CC)S(=O)(=O)c1ccc(/C=C/C(=O)N(c2ccccn2)C2CCCCC2)cc1	-8.4	-2.3	-0.3%	2.5	0.8	-0.1
NC(=O)CSc1nc2ccccc2c(=O)n1Cc1ccccc1	0.4	-15.7	-0.8%	0.2	-0.9	-1.4
O=C(Nc1cccc(Cl)c1)c1nc[nH]c1C(=O)N1CCc2ccccc2C1	-28.1	56.4*	0.0%	-0.8	-26.3	-1.3
O=C(CN1C(=O)NC(Cc2ccccc2)C1=O)Nc1ccc(F)c(Cl)c1 (stereo not drawn)	-2.2	32.7*	0.2%	1.2	3.1	4.6
SMILES	D2 PAM-1	D2 antag	B2AR arrestin	D2 ag-1	D2 PAM-2	D2 ag-2
COC(=O)c1ccc(CN2CCC(CO)(Cc3cccc(OC)c3)CC2)cc1	-14.7	37.0*	-0.4%	-0.7	-11.9	-0.5
CC1CCN(CCCOc2ccc(Br)cc2Cl)CC1	-3.3	46.8*	0.4%	1.7	-34.1	0.2
CC1CCCN(CCCOc2ccccc2-c2ccccc2)C1 (stereo not drawn)	-20.6	73.4*	-0.2%	-1.3	-27.7	-1.8
CC1CCCC(C)N1C(=O)CN1C(=O)C(C)(C)Oc2ccc(C(=O)NC3CCCC3)cc21 (stereo not drawn)	-4.7	33.3*	.	-0.9	-7.2	-1.5
CCOC(=O)C(Cc1ccnnc1)=NO	2.2	.	.	.	.	-4.1
CCOC(=O)C1(CCc2ccccc2)CCN(Cc2c(O)cccc2OC)CC1	-1.9	36.7*	0.0%	-0.1	-20.4	-4.2
Cc1ccc(-n2ncc3c(SCC(=O)NNC(=O)c4ccco4)ncnc32)cc1	-3.1	-0.8	0.0%	0.1	32.4*	1.3
Cn1nnc2cc(C(=O)N3CCCCCC3)ccc21	1.6	-15.5	-0.3%	0.5	-7.0	-0.9
Clc1cc(Br)ccc1OCCN1CCOCC1	-22.2	-9.2	4.0%	-0.4	-16.4	-1.6
COCCCNS(=O)(=O)c1ccc2c(c1)OCCO2	-4.9	34.4*	-0.4%	-0.2	2.9	-1.9
Cc1ccccc1CN1CCN(CC2CC3C=CC2C3)CC1 (stereo not drawn)	-28.6	18.8	0.1%	-0.8	-23.8	-3.2
O=C(OCCN1C(=O)c2ccccc2C1=O)c1cc(S(=O)(=O)N2CCOCC2)ccc1Cl	-7.4	-7.0	-0.2%	-0.4	14.6	2.8
CCCC(=O)NCCSC	-4.9	-12.6	-0.8%	-0.1	6.5	-1.6
CC(=O)N1c2ccccc2C(CBr)=CC1(C)C	-3.5	-7.0	-0.6%	0.5	7.9	-13.8
CCN=c1scc(C)n1/N=C/c1ccc(O)c(O)c1O	116.9*	-7.6	0.4%	32.1*	-0.5	48.7*
COc1ccc(C(=O)Nc2ccc(O)c3ccccc23)cc1OC	81.9*	.	.	.	.	?
COc1ccc(Nc2nc(C)nc3c2nnn3Cc2ccccc2)cc1OC	-0.7	12.0	-0.1%	0.8	34.5*	2.1
O=c1c(N2CCc3ccccc3C2)csc2ccccc12	.	.	.	-0.4	-16.1	.
CN(C)c1ccc(/C=N/NC(=O)c2ccccc2O)o1	-1.7	8.3	-1.1%	1.0	0.2	1.6
COc1cc(/C=C2\CC/C(=C\c3ccc(OCCO)c(OC)c3)C2=O)ccc1OCCO	8.9	0.4	?	76.2*	21.5	10.3
CCN(CC)S(=O)(=O)c1ccc(NC(=O)COC(=O)c2cc(S(=O)(=O)Nc3ccc(OC)cc3)ccc2O)cc1	-4.9	-8.7	-0.3%	-1.2	-4.4	-0.2

Source: PubChem (National Center for Advancing Translational Sciences (NCATS))
